We go through nine compounds from the supplement of paper PMC7156485.

± gives the standard deviation of the averaged measurements.

Common to all, as to conditions: concentration: 10 µM; 24 h
The test system of assay [1] is HCC1569. The experiment in a line: cell number relative to DMSO (% of DMSO); higher = more cells (less growth inhibition / toxicity). The procedure, abridged:
(§1)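 For HCC1569 and TDF cells, compounds at 10 µM were applied for 24 h at 37 °C in triplicate in 384-well plates. Cells were fixed in 3.7% formaldehyde, stained for H1.0 and with DAPI, and imaged at ×10 over six fields per well. The endpoint, H1.0 nuclear intensity or cell number, is shown as percent of the plate control using the median of replicates. Positional effects were smoothed for HCC1569 only.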

The test system of assay [2] is TDF. The description is as above. The procedure, abridged:
as §1

The test system of assay [3] is TDF. The experiment in a line: H1.0 immunofluorescence intensity relative to DMSO (% of DMSO); higher = stronger H1.0 induction, active = 120 or more. In short, it runs like this:
as §1

Assay [4] concerns HCC1569. The experiment in a line: H1.0 immunofluorescence intensity relative to DMSO (% of DMSO); higher = stronger H1.0 induction, active = 140 or more. In short, it runs like this: as §1
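Throughout, for H1.0 immunofluorescence intensity relative to DMSO: TDF is a line of transformed human dermal fibroblasts of mesenchymal origin.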
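Throughout, for cell number relative to DMSO: TDF denotes transformed human dermal fibroblasts of mesenchymal origin.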

Take `Cc1nc2ccc(Oc3ccc(F)cc3)cc2c(=O)n1C[C@H]1CCCN(C(C)C)C1.Cl`: the cell number amounted to 94.1 in assay [1] and 105 in assay [2]. Also, the H1.0 immunofluorescence intensity is 117 (inactive) in assay [3] and 102 (inactive) in assay [4].
Taken in the same sequence, the figures for `CCN(CC)CC(=O)Nc1c(C)cccc1C.Cl` [Lidocaine hydrochloride] were 97.3, 101, 89 (inactive) and 94.4 (inactive).
Regarding `CC12C=CC(=O)C=C1CCC1C3CC(O)C(O)(C(=O)CO)C3(C)CC(O)C12F` (stereo unspecified) [Triamcinolone], the values for the cell number in assay [1] and in assay [2] were 97.5 ± 4.1 and 105 ± 9.9, respectively. Also, the H1.0 immunofluorescence intensity in assay [3] is 86.8 (inactive); in assay [4], 117 (inactive).
On the same counts, the results for `CCCCCCCCCCCCCCCCCCCCCCC(=O)O` [Tricosanoic acid] are 99.7, 99.8, 105 (inactive) and 105 (inactive).
Consider `O=c1cc(-c2ccc(O)cc2)oc2c(C3OC(CO)C(O)C(O)C3O)c(O)cc(O)c12` (stereo unspecified) [Vitexin], for which the figures for the cell number in assay [1] and in assay [2] were 101 and 100, respectively. Also, the H1.0 immunofluorescence intensity was 99.5 (inactive) in assay [3] and 85.1 (inactive) in assay [4].
On the same counts, the results for `CCC(CCC(C)C1CCC2C3CC=C4CC(O)CCC4(C)C3CCC12C)C(C)C` (stereo unspecified) are 99.8, 92.5, 105 (inactive) and 90.6 (inactive).
On the same counts, the results for `COC(=O)C1=C(C)NC(C)=C([N+](=O)[O-])C1c1ccccc1C(F)(F)F` (racemic) are 99, 103, 92.2 (inactive) and 98 (inactive).
Regarding `COc1ccc2[nH]c(S(=O)Cc3ncc(C)c(OC)c3C)nc2n1` (stereo unspecified) [Tenatoprazole], the cell number in assay [1] amounted to 103; in assay [2] it was 104. In addition, the results for the H1.0 immunofluorescence intensity in assay [3] and in assay [4] were 106 (inactive) and 100 (inactive), respectively.
Taken in the same sequence, the figures for `CCCC(CCC)C(=O)NO` [N-hydroxy-2-propylpentanamide] were 100, 102, 98.7 (inactive) and 80.8 (inactive).
